According to PubChem BioAssay (NCATS):
Results filed as inconclusive are left out. Calls of active or inactive are those of the source. The call rests on the fitted dose curve; in most records, active means well fitted curve in the direction sought with a large enough effect; inconclusive means small, poorly fitted or top-dose-only effect, or another doubt; inactive means no such curve, though single readings can be large; an effect the other way counts as inactive or inconclusive.

Columns and labels:
[1] = Cellular Toxicity (caspase-3) NIH 3T3 (AID 666);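 further: caspase signal read after 16 h compound exposure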
How it was run: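 Cells were plated at 1000 per well and incubated 5 hr at 37°C, then compound was added for 16 hr. Caspase-Glo 3/7 reagent followed for 20 min at room temperature before luminescence was read.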

[2] = Cellular Toxicity (caspase-3) Renal Proximal Tubule (AID 667);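 further: cells exposed to compound for 16 hours at 37 °C before detection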
How it was run: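 Primary rat proximal tubule cells, 1000/well, 5 h plating at 37 °C, then compound 16 h at 37 °C. Caspase-Glo 3/7 reagent, 1 h RT, luminescence. Normalized to DMSO (basal) and 10 uM staurosporine (100%); Hill-fit AC50.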

[3] = molecular target: Cytochrome P450 3A4 (Homo sapiens) (UniProt P08684); assay: qHTS Assay for Inhibitors and Substrates of Cytochrome P450 3A4 (AID 884); further: series mostly up to about 57 µM; nearly all actives have a fitted effect of over 50% in size
How it was run: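 Luminescent readout of luciferin produced by CYP3A4 (20 nM) dealkylation of Luciferin-PPXE, 25 uM (its KM). NADPH-driven reaction ran 60 min at RT after 10 min compound preincubation; data scaled to 57 uM ketoconazole as 100% inhibition.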

[4] = Cell Viability - LYMP2-001 (AID 921); further: series mostly up to about 92 µM; nearly all actives have a fitted effect of over 70% in size
How it was run: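 Human lymphoblastoid cells (Coriell), 2500 per well, were preincubated 5 hr at 37 C, then exposed to compounds in complete medium for 24 hr at 37 C. Cellular ATP was read by CellTiter-Glo luminescence; AC50 from Hill fits of concentration-response data.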

[5] = MultiTox-Fluor Cytotoxicity Assay - LYMP1-001 - Dead Cells (AID 946)
How it was run: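 AC50 from Hill fit of concentration-response; data normalized to DMSO (basal) and 15 uM tetraoctylammonium bromide (100%). LYMP1-001 lymphoblastoid cells, 2500/well, 16 hr compound at 37 C; dead-cell protease fluorescence, Ex/Em 485/520.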

[6] = MultiTox-Fluor Cytotoxicity Assay - LYMP1-001 - Live Cells (AID 947)
[7] = Cell Viability - LYMP1-002 - Assay at 16 hr (AID 948)
How it was run: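 Human lymphoblastoid cells (LYMP1-002), 2500/well, were preincubated 5 hr at 37 C, then exposed to compounds for 16 hr at 37 C in complete medium. Cellular ATP was read by CellTiter-Glo luminescence after 30 min at room temperature; AC50 from Hill fits.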

[8] = MultiTox-Fluor Cytotoxicity Assay - LYMP1-002 - Live Cells (AID 955)
How it was run: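 Cells were seeded at 2500 per well and incubated 5 hr. Compounds were then added for 16 hr at 37 C, followed by MultiTox-Fluor reagent for 60 min at room temperature and fluorescence reading of viable-cell protease signal.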

[9] = MultiTox-Fluor Cytotoxicity Assay - LYMP1-002 - Dead Cells (AID 960); further: nearly all actives have a fitted effect of over 60% in size
How it was run: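 Cells were plated, rested 5 hr, then treated with compound dilution series for 16 hr at 37 C. After adding substrate reagent and 60 min at room temperature, dead-cell protease fluorescence gave concentration-response curves fitted by the Hill equation.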

[10] = MultiTox-Fluor Cytotoxicity Assay - LYMP1-003 - Dead Cells (AID 961); further: nearly all actives have a fitted effect of over 70% in size
How it was run: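 Human lymphoblastoid LYMP1-003 cells (2500/well) were treated with compounds for 16 hr at 37 C in complete medium. Dead-cell protease release was read by bis-AAF-R110 fluorescence (Ex/Em 485/520). AC50 came from Hill fits, normalized to DMSO and 15 uM tetraoctylammonium bromide.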

[11] = MultiTox-Fluor Cytotoxicity Assay - LYMP1-003 - Live Cells (AID 962);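 further: cytotoxic hits lower the live-cell protease signal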
How it was run: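 Acute cytotoxicity is scored as a drop in live-cell protease activity in human lymphoblastoid LYMP1-003 cells after 16 hr compound exposure at 37 C. AC50 values come from Hill-equation modelling of concentration-response data.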

[12] = Cell Viability - LYMP1-003 - Assay at 24 hr (AID 963)
How it was run: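 Cytotoxicity is scored as a concentration-dependent fall in ATP-linked luciferase signal in human lymphoblastoid LYMP1-003 cells treated 24 hr at 37 C in complete culture medium.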

[13] = Cell Viability - LYMP1-003 - Assay at 40 hr (AID 964); further: series mostly up to about 92 µM; nearly all actives have a fitted effect of over 60% in size
How it was run: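 Luminescent ATP signal (CellTiter-Glo) served as the viability read-out after 40 hr compound treatment of human lymphoblastoid LYMP1-003 cells at 37 C. Decreases in ATP were fitted with the Hill equation to give AC50.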

[14] = Cell Viability - LYMP2-003 (AID 965);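 further: cells exposed to compounds for 24 h before reading; nearly all actives have a fitted effect of over 50% in size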
How it was run: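 Human lymphoblastoid cells (2500/well) were pre-incubated 5 hr at 37 C, then exposed to compounds over a concentration range for 24 hr at 37 C. Intracellular ATP was read by CellTiter-Glo luminescence; AC50 came from Hill-equation fits.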

[15] = Cell Viability - LYMP2-004 (AID 966); further: nearly all actives have a fitted effect of over 65% in size
How it was run: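 qHTS cytotoxicity: human lymphoblastoid line, 24 hr compound treatment, 37 C, complete medium. Viability read as cellular ATP via luciferase luminescence; tetraoctylammonium bromide served as positive control.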

[16] = Cell Viability - LYMP2-005 (AID 967); further: series mostly up to about 92 µM
How it was run: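 CellTiter-Glo luminescence (cellular ATP) read-out; LYMP2-005 lymphoblastoid cells, 2500/well, 5 h pre-incubation, then 24 h compound exposure at 37 C in complete medium. Tetraoctylammonium bromide positive control; AC50 by standard Hill fit.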

[17] = Cell Viability - LYMP2-011 (AID 969); further: nearly all actives have a fitted effect of over 60% in size
How it was run: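 In this qHTS cytotoxicity format, compounds are tested across concentrations on human lymphoblastoid cells in complete medium for 24 hours at 37 C. Viability is taken as cellular ATP measured by luciferase luminescence.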

[18] = Cell Viability - LYMP2-013 (AID 970); further: series mostly up to about 92 µM; nearly all actives have a fitted effect of over 55% in size
How it was run: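 Cytotoxicity is scored as a concentration-dependent drop in intracellular ATP in human lymphoblastoid cells after 24 hr compound exposure at 37 C. ATP is quantified by luciferase luminescence, and AC50 values come from Hill-equation modeling.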

[19] = Cell Viability - LYMP2-015 (AID 971); further: nearly all actives have a fitted effect of over 55% in size
How it was run: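 Cells are seeded at 2500 per well and incubated 5 hr at 37 C. Compounds are added across a concentration series for 24 hr at 37 C. CellTiter-Glo is added, and luminescence is read after 30 min at room temperature.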

[20] = Cell Viability - LYMP2-017 (AID 972); further: series mostly up to about 92 µM; nearly all actives have a fitted effect of over 55% in size
How it was run: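 Cytotoxicity is scored as a concentration-dependent drop in cellular ATP in a human lymphoblastoid line after 24 hr treatment at 37 C. Values are AC50s from Hill-equation modelling.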

[21] = Cell Viability - LYMP2-019 (AID 973); further: nearly all actives have a fitted effect of over 55% in size
How it was run: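 Cytotoxicity is scored as a concentration-dependent drop in cellular ATP after cells (2500/well) receive compound for 24 hr at 37 C. Tetraoctylammonium bromide serves as positive control.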

[22] = Cell Viability - LYMP2-021 (AID 974)
How it was run: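 Loss of cellular ATP, measured with a luciferase-based CellTiter-Glo readout, serves as the toxicity signal in human lymphoblastoid cells treated for 24 hours at 37 C. Potency is reported as AC50 from a standard Hill model.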

[23] = Cell Viability - LYMP2-023 (AID 975)
How it was run: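 Steps: seed 2500 human lymphoblastoid cells per well, incubate 5 hr at 37 C, add compound for 24 hr at 37 C, add CellTiter-Glo, hold 30 min at room temperature, read luminescence. AC50 derived by Hill modelling.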

Measured: Potency

Sequence of Cytochrome P450 3A4 (Homo sapiens) (P08684 whole entry, looked up): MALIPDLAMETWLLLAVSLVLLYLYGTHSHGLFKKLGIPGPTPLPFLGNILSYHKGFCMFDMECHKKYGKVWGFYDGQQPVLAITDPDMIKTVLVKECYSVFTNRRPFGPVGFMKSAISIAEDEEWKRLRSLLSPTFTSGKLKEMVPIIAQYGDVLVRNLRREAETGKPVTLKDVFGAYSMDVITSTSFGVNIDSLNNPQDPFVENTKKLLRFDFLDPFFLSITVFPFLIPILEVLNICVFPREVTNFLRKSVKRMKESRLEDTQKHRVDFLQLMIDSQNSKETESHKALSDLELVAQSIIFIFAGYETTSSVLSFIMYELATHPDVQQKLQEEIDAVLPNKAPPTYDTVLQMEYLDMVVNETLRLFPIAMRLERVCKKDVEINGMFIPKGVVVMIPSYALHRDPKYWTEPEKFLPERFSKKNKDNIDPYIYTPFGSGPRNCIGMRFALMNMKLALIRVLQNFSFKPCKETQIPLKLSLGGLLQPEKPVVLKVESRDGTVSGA

O=Cc1ccccc1
inactive: all assays above
